In PubChem BioAssay (NCATS):
Several values for one entry are separate records, joined by “and”; a condition that tells them apart may be missing. Identical values can stand only once. Results filed as inconclusive are left out. Where a call stands in place of a potency, no number is given. Values without a mark were called inactive. Activity calls are given as the source filed them. The call rests on the fitted dose curve; in most records, active means well fitted curve in the direction sought with a large enough effect; inconclusive means small, poorly fitted or top-dose-only effect, or another doubt; inactive means no such curve, though single readings can be large; an effect the other way counts as inactive or inconclusive.

Tests used:
[1] = target: Cellular tumor antigen p53 (Homo sapiens) (UniProt P04637); test: Primary qHTS for small molecule compounds that upregulate eGFP-tagged delta133p53alpha (in N-terminal) cells. (AID 2060322); settings: NCI-H358 eGFP-delta133p53alpha fluorescence, 24 h; activation: hits give high values; further: nearly all actives have a fitted effect of over 75% in size; further: potency means the concentration at half of the fitted maximal effect; on activation: series mostly up to about 56 µM
Chain of Cellular tumor antigen p53 (Homo sapiens) (P04637 whole entry, looked up): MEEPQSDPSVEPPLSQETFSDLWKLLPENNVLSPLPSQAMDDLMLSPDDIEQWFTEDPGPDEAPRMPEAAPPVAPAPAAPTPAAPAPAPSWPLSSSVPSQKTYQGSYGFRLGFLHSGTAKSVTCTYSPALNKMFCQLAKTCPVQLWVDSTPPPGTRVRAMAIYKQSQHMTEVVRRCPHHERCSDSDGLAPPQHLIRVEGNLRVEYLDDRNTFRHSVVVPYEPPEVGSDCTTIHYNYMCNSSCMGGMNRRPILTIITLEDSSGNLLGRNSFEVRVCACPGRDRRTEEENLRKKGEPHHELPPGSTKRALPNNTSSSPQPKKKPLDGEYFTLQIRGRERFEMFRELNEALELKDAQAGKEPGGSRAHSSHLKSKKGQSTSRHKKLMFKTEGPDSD
Summary of the method: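 NCI-H358 cells pre-induced 24 h with 10 ng/ml doxycycline to express N-terminal eGFP-delta133p53alpha, then dosed 24 h at 37C without doxycycline; fixed, Hoechst-stained, GFP intensity by laser scanning cytometry, normalized to DMSO (0%) and 57.5 uM 5-azacytidine (100%).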

[2] = target: Aldehyde dehydrogenase, mitochondrial (Homo sapiens) (UniProt P05091); test: qHTS for Inhibitors of the Aldehyde Dehydrogenase Family (ALDH2) Primary screen (AID 2061308); further: nearly all actives have a fitted effect of over 55% in size
[3] = target: Retinaldehyde dehydrogenase 3 (Homo sapiens) (UniProt P47895); test: qHTS for Inhibitors of the Aldehyde Dehydrogenase Family (ALDH1A3) Validation screen (AID 2061312); further: nearly all actives have a fitted effect of over 45% in size
[4] = target: Retinaldehyde dehydrogenase 3 (Homo sapiens) (UniProt P47895); test: qHTS for Inhibitors of the Aldehyde Dehydrogenase Family (ALDH1A3) Primary screen (AID 2061315)
[5] = BET inhibitor-based combinations targeting novel dependencies in MECOM-rearranged (r) AML: SET-2 cell line (AID 2202231); settings: SET-2 AML cells viability, CellTiter-Glo luminescence, 48 h; viability: hits give low values, concentration not given here; further: nearly all actives have a fitted effect of over 35% in size; further: potency means the concentration at half of the fitted maximal effect
Summary of the method: (§1)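 Here, 11-point titrations of each agent were applied to 500 seeded cells and incubated 48 hr; CellTiter-Glo signal, scaled against DMSO and empty wells, was integrated as AUC, then Z-scored within the individual line.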

[6] = BET inhibitor-based combinations targeting novel dependencies in MECOM-rearranged (r) AML: OCI-AML3 cell line (AID 2202232); settings: Potency: OCI-AML3 viability; further: nearly all actives have a fitted effect of over 35% in size; further: potency means the concentration at half of the fitted maximal effect
Summary of the method: as §1

[7] = BET inhibitor-based combinations targeting novel dependencies in MECOM-rearranged (r) AML: UCSD-AML1 cell line (AID 2202235); further: nearly all actives have a fitted effect of over 40% in size; further: potency means the concentration at half of the fitted maximal effect
Summary of the method: (§2)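 Normalized to DMSO and empty-well controls, the luminescence data from CellTiter-Glo after 48 hr drug exposure were fitted across 11 concentrations. Reported metrics are area under the dose-response curve and its Z-transformed form.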

[8] = BET inhibitor-based combinations targeting novel dependencies in MECOM-rearranged (r) AML: AML-191 cell line (AID 2202236; further: nearly all actives have a fitted effect of over 35% in size; further: potency means the concentration at half of the fitted maximal effect)
Summary of the method: as §1

[9] = BET inhibitor-based combinations targeting novel dependencies in MECOM-rearranged (r) AML: HNT-34 cell line (AID 2202234); further: nearly all actives have a fitted effect of over 35% in size; further: potency means the concentration at half of the fitted maximal effect
Summary of the method: as §2

[10] = BET inhibitor-based combinations targeting novel dependencies in MECOM-rearranged (r) AML: AML-194 cell line (AID 2202237; further: nearly all actives have a fitted effect of over 40% in size; further: potency means the concentration at half of the fitted maximal effect)
Summary of the method: as §1

[11] = BET inhibitor-based combinations targeting novel dependencies in MECOM-rearranged (r) AML: MV-4-11 cell line (AID 2202233); further: nearly all actives have a fitted effect of over 45% in size; further: potency means the concentration at half of the fitted maximal effect
Summary of the method: as §2

SMILES | activation [1] | Potency [2] | Potency [3] | Potency [4] | Potency [5] | Potency [6] | Potency [7] | Potency [8] | viability [5] [%] | Potency [9] | Potency [10] | Potency [11] | Potency [1]
CCC(CC)C(c1ccc(Nc2nc3ccccc3s2)cc1)n1cncn1 (stereo unspecified) | 17.2% | inactive | inactive | inactive | 20.9 µM (active) | 11.8 µM (active) | inactive | 16.6 µM (active) | – | – | – | – | –
COc1ccc2cc(OCC3(C(=O)O)CN(C(=O)c4ccc(F)cc4)C3)ccc2c1 | 2.86% | inactive | inactive | inactive | – | inactive | inactive | inactive | 113 | inactive | inactive | – | –
C[C@H](NC(=O)Cc1cc(F)cc(F)c1)C(=O)N[C@@H]1C(=O)N(C)c2ccccc2-c2ccccc21 | 27.1% and -2.39% | inactive | inactive | inactive | – | – | inactive | inactive | 121 | inactive | inactive | inactive | –
CCNCc1nc2c(N)nc3ccccc3c2n1CC(C)(C)O | -0.477% | inactive | inactive | inactive | – | – | inactive | – | 94.4 | – | inactive | 20.9 µM (active) | –
Cc1cc(C(=O)N2CCN(c3cccc(Cl)c3)CC2)n(-c2ccccc2)n1 | -1.43% | inactive | inactive | inactive | 9.34 µM (active) | 4.17 µM (active) | – | 2.09 µM (active) | – | – | 2.63 µM (active) | 3.72 µM (active) | –
O=C(O)C[C@H](O)C[C@H](O)/C=C/c1c(C2CC2)nc2ccccc2c1-c1ccc(F)cc1 | 15.3% | inactive | inactive | inactive | – | 1.05 µM (active) | – | 10.5 µM (active) | – | 2.95 µM (active) | 13.2 µM (active) | 2.09 µM (active) | –
CC(C)(C)OC(=O)N[C@H]1CCCCCC=C[C@@H]2C[C@@]2(C(=O)NS(=O)(=O)C2CC2)NC(=O)[C@@H]2C[C@@H](OC(=O)N3Cc4cccc(F)c4C3)CN2C1=O | 5.4% | inactive | inactive | inactive | – | – | inactive | inactive | 102 | inactive | inactive | – | –
CCCCn1c(=O)n(Cc2ccccc2F)c(=O)c2[nH]c(Cc3ccc(NC(C)=O)cc3)nc21 | 0.477% | inactive | inactive | inactive | – | inactive | inactive | inactive | – | – | inactive | – | –
Cc1nc(Nc2ncc(C(=O)Nc3c(C)cccc3Cl)s2)cc(N2CCN(CCO)CC2)n1 | – | inactive | inactive | inactive | – | 13.2 µM (active) | 7.42 µM (active) | 14.8 µM (active) | – | – | 11.8 µM (active) | 13.2 µM (active) | 9.53 µM (active)
CC(C)N(CCCNC(=O)Nc1ccc(C(C)(C)C)cc1)C[C@H]1O[C@@H](n2ccc3c(N)ncnc32)[C@H](O)[C@@H]1O | -20% and -29.1% | inactive | inactive | inactive | – | – | inactive | inactive | 93.2 | inactive | inactive | – | –
COCCCOc1ccnc(CS(=O)c2nc3ccccc3[nH]2)c1C (stereo unspecified) | -8.47% and 40% and -11.5% | inactive | inactive | inactive | – | inactive | inactive | inactive | – | inactive | inactive | – | –
CC(=O)N1CCN(CCOc2ccc(C3CCN(C4=Nn5c(nnc5C(F)(F)F)CC4)CC3)cc2)CC1 | -2.39% | inactive | inactive | inactive | 14.8 µM (active) | – | – | inactive | – | inactive | – | – | –
C=Cc1cc(O)cc2nc(-c3ccc(O)c(F)c3)oc12 | -0.955% | inactive | inactive | inactive | – | – | inactive | – | 113 | – | inactive | – | –
COc1cccc(Nc2c(C(N)=O)cnc3c(C)cc(S(=O)(=O)c4cccc(C(=O)N(C)C)c4)cc23)c1 | 11.1% and -9.07% | inactive | inactive | inactive | – | 16.6 µM (active) | inactive | 5.9 µM (active) | – | – | inactive | 3.32 µM (active) | –
COc1cc2c(NC3CCN(CC4CCCCC4)CC3)nc(N3CCCN(C(C)C)CC3)nc2cc1OCCCN1CCCCC1 | – | inactive | inactive | inactive | – | – | 10.5 µM (active) | 9.34 µM (active) | 104 | – | 16.6 µM (active) | – | 43.2 µM (active)
Nc1ncnc2c1c(-c1cccc(OCc3ccccc3)c1)cn2C1CC(CN2CCC2)C1 (stereo unspecified) | 26% and 8.59% | inactive | inactive | inactive | 16.6 µM (active) | – | – | 18.6 µM (active) | – | 18.6 µM (active) | 16.6 µM (active) | – | –
CCCCOc1nc(N)c2c(n1)N(Cc1cccc(CN3CCCC3)c1)CC(=O)N2 | 5.73% | inactive | inactive | inactive | – | – | inactive | – | 111 | – | inactive | – | –
Cn1cc(-c2ccc3nnc(C(F)(F)c4ccc5ncccc5c4)n3n2)cn1 | -10% and 1.43% | inactive | inactive | inactive | – | – | inactive | – | 106 | – | inactive | – | –
